Bioassay records from PubChem BioAssay.
In the library only some 2.2% were active in any assay of this set; here they are far more common.
C8 TRAIL sens – sensitizes caspase-8 expressing cells to TRAIL. 360,000 tested, 1% active. NB7+C8 cells + TRAIL, ATPlite viability luminescence. inhibition (viability loss, TRAIL sensitization), % at 10 µM;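 active = compounds causing at least 50% loss of cell viability in the single-dose screen, relative to plate controls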
CF NFkB inh – inhibitors of cystic fibrosis induced NF-kB. KKLEB NF-kB-GFP reporter, PAF-induced, GFP fluorescence overnight. 360,000 tested, 0.86% active. inhibition, % at 5 µM;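 active = at least 50% inhibition at 5 µM, scaled per plate between neutral and stimulator controls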;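 note: PAF is a Pseudomonas aeruginosa culture filtrate used as stimulus; plate controls were PAF-stimulated DMSO wells for no effect and unstimulated DMSO wells for full effect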
PPC-1+TRAIL kill – compounds killing PPC-1 cancer cells with TRAIL present (potentiator screen, no TRAIL-free arm). cell killing (% activity), % at 4 µM or 5 µM. AID 1443. 220,000 tested, 0.41% active. PPC-1 cells + TRAIL, ATPLite viability luminescence;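 active = cell killing above 50% in the first pass at 4 µM, then a duplicate retest at 5 µM averaging 50% or more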;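 note: plate controls were cells with TRAIL plus DMSO for no effect and medium-only wells lacking cells for full effect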
iPSC survival up – enhancers of human iPSC single-cell survival; hiPSC single-cell survival, ATPlite luminescence; 100% = ROCK inhibitor wells, 0% = DMSO; survival enhancement, % at 20 µM; 360,000 tested, 0.044% active; in the data active = survival enhancement above about 18%;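 note: cells exposed to compounds for 16 hours before the ATP read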
HIF-2a block – inhibitors of HIF-2a; 360,000 tested, 0.72% active; 786-0 RCC cells HIF-2a reporter, luciferase luminescence, overnight; inhibition, % at 18.8 µM;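 active = inhibition of the luminescence signal of 40% or more relative to plate controls, in a single-dose primary screen at 18.75 µM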
KKLEB tox – counter-screen for CF NF-kB inhibitors: cytotoxicity. KKLEB CF airway cells viability, ATPlite luminescence, overnight; stronger effect = lower value; cells stimulated with P. aeruginosa culture filtrate. activity change (cytotoxicity), % at 5 µM. 360,000 tested, 0.36% active. AID 602141;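 active = corrected activity change at or below -50% at 5 µM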
Numbers without * were called inactive; . = no result shown.

SMILES	C8 TRAIL sens	CF NFkB inh	PPC-1+TRAIL kill	iPSC survival up	HIF-2a block	KKLEB tox
O=S(=O)(c1ccccc1)c1nnn2c1nc(NC1CCN(Cc3ccccc3)CC1)c1ccccc12	76*	17	.	-1	28	-14
CCCCc1ccc(NC(=O)c2ccc(N(C)S(C)(=O)=O)cc2)cc1	53*	18	17	0	-4	-18
NS(=O)(=O)c1ccc(NC(=O)c2c(Cl)cccc2Cl)cc1	4	-18	21	0	5	-10
O=C(CSc1nnnn1-c1cccc(F)c1)NC1CCCCC1	-3	16	.	5	-7	2
COc1ccc(C(=O)Nc2ccc(S(=O)(=O)N3CCCC3)cc2)cc1[N+](=O)[O-]	-8	-9	.	0	19	-3
O=[N+]([O-])c1ccc(O)c(/C=N\N=C2c3ccccc3-c3ccccc32)c1	40	48	22	2	-34	-51*
COc1ccc(C(=O)C(CN2CCCC2)c2ccccc2)cc1 (centres undefined)	-8	54*	3	-4	-5	-58*
COC(=O)C1=C(C)N(Cc2ccccc2)C(=NCc2cccc(Cl)c2)N[C@H]1c1cccc(F)c1	81*	60*	.	-3	2	-53*
Cc1c(C(=O)NCc2cccc(C(F)(F)F)c2)sc(=O)n1Cc1ccc(F)cc1	-8	-19	.	-1	-4	6
COc1ccccc1N1CCN(c2ccc(-c3ccccc3)nn2)CC1	87*	14	37	-3	-58	-48
CCc1nc2c(OCCC3CCCCC3)cccn2c1N(C)C(=O)c1ccccc1F	23	12	.	0	15	-6
CN(C)CCCN(C(=O)c1ccc(S(=O)(=O)N(C)C2CCCCC2)cc1)c1nc2ccc(F)cc2s1	23	-12	.	0	1	-2
COc1cc(OC)c2ccc(=O)oc2c1C(CCN1CCN(c2ccccc2)CC1)c1ccc(N(C)C)cc1 (centres undefined)	9	3	-10	1	8	0
Cc1[nH]n(-c2ccccc2)c(=O)c1/C=N/NC(=O)c1cccc([N+](=O)[O-])c1	54*	10	7	0	-27	-14
CCOC(=O)c1ccc(NC(=S)NC(=O)c2cncc(Br)c2)cc1	27	-19	.	0	31	10
O=C(CC1SC(=O)N(Cc2cccc3ccccc23)C1=O)Nc1nccs1 (centres undefined)	53*	9	-4	2	9	-1
CC(=O)OCC(=O)C1(O)CCC2C3CCC4=CC(=O)CCC4(C)C3(F)C(O)CC21C (centres undefined)	13	75*	.	4	23	36
COc1ccc(NC(=O)CN(C)C(=O)c2cc(-c3ccncc3)nc3ccccc23)cc1	-16	16	.	0	4	-10
Cc1ccc2c(c1)COc1c3ccc(C(=O)NCC4CC4)cc3nn1-2	24	-49	6	-2	-291	8
COc1ccc(NC(=O)COc2cccc(-n3cnnn3)c2)cc1	-6	-3	.	0	-9	1
Cc1nn(-c2ccccc2)c(Cl)c1/C=N/NC(=O)c1[nH]ncc1Br	73*	26	.	-1	-150	-28
O=C1C(=O)c2c(ccc3ccccc23)-c2ccccc21	67*	74*	.	-2	-106	-84*
C[C@]12C=CC(=O)C=C1CC[C@@H]1C2[C@@H](O)C[C@@]2(C)C1CC[C@]2(O)C(=O)COC(=O)CCC(=O)O (some centres undefined)	-2	74*	.	0	25	2
Cc1cc(C)c(C)c(S(=O)(=O)NC(C)C(=O)O)c1C (centres undefined)	20	-7	-3	0	7	-15
CS(=O)(=O)Nc1ccc2c3c(cccc13)CC2	1	11	-15	20*	11	-9
SMILES	C8 TRAIL sens	CF NFkB inh	PPC-1+TRAIL kill	iPSC survival up	HIF-2a block	KKLEB tox
C[C@H]1C[C@H]2[C@@H]3CCC4=CC(=O)C=C[C@]4(C)[C@@]3(F)[C@@H](O)C[C@]2(C)[C@@]1(O)C(=O)CO	-3	68*	.	0	18	20
O=C(NCCN1CCOCC1)NC1(C(F)(F)F)Oc2ccc(Cl)cc2O1 (centres undefined)	52*	20	15	-2	7	-7
OC(c1cc(-c2cccc(Cl)c2)nc2ccccc12)C1CCCCN1 (centres undefined)	67*	41	.	-3	-19	-24
CCc1nc(N)nc(N)c1-c1ccc(Cl)c([N+](=O)[O-])c1	80*	-11	.	2	31	15
COc1cc(C(=O)Oc2ccccc2/C=N/NC(=O)c2ccc(C)c(Cl)c2)cc(OC)c1OC	41	-3	52*	-1	-6	-6
C=CCn1c(=O)c(C(=O)NC(C)c2ccccc2)c(O)c2ccccc21 (centres undefined)	1	-9	.	0	21	2
COc1ccc(OC)c(S(=O)(=O)N2CCC(C(=O)NC3CCCC3)CC2)c1	-15	-14	.	2	10	0
CCOc1ccc(S(=O)(=O)Nc2ccc3c(c2)OCO3)cc1	-4	-12	.	2	4	-2
Fc1ccc(-n2nnc(-c3cnc4ccccc4c3)n2)cc1	61*	-28	43	-4	21	-12
CCC(C)c1ccc(OCC(=O)Nc2ccc(CN3CCOCC3)cc2)cc1 (centres undefined)	19	-26	.	0	-9	21
NC(Cc1ccc(C(F)(F)F)cc1)c1csc(NC(=O)Nc2ccccc2Oc2ccccc2)n1 (centres undefined)	87*	15	.	-5	19	-22
CNC(=O)c1c(NC(=O)C2=COCCO2)sc2c1CCCC2	-23	-29	.	0	-52	26
CC(=O)O[C@@H]1C[C@H]2C(C)=C[C@H]3OC(=O)[C@@H](C)[C@H]3C[C@H]2[C@]1(C)O	-6	-14	4	-1	-16	-12
Cn1nc(C(=O)NCCc2ccc(S(N)(=O)=O)cc2)c2ccccc2c1=O	6	-6	-9	0	9	14
Cc1cc(N)n(-c2cc(C)c3ccccc3n2)n1	60*	-13	48	-3	-201	-24
CCOc1ccc(C(=O)Nc2cc(C)c3c(=O)oc4ccccc4c3n2)cc1	56*	-28	16	-1	2	-2
Cc1ccc(C=Nc2ccccc2C(N)=O)o1	-5	9	35	3	9	-7
Cc1ccc(OCC(=O)N[C@@H](C)c2nnc3ccccn23)cc1C	7	-21	.	0	-3	16
COc1cc2sc3ccc(-c4ccc(CN5CCOCC5)cc4)cc3c(=O)c2cc1OC	53*	-233	.	-2	-184	-20
O=C(CSc1nc(=O)n(CCCN2CCOCC2)c2c1CCC2)Nc1ccc([N+](=O)[O-])cc1	31	-21	.	0	2	-7
C=CCn1c2ccccc2c(=O)c2cc(C#CC3(O)CCCCC3)ccc21	81*	4	.	-5	-209	-35
CC(C)(C)c1ccc(NC(=O)c2ccsc2)cc1	69*	-20	37	-1	-185	-32
Cc1ccc(-n2c(C)cc(C(=O)COC(=O)c3ccc[nH]c3=O)c2C)cc1C	37	3	26	-3	7	0
CS(=O)(=O)N1CCN(c2ccccc2NC(=O)c2ccc([N+](=O)[O-])o2)CC1	-2	-44	26	-3	-14	2
O=C(NCc1ccncc1)C(=O)N/N=C/c1ccccn1	-1	18	17	4	11	-4
